From PubChem BioAssay (NCATS)
Records with an inconclusive call do not appear. A call without a number means that no potency is given here. Activity calls are given as the source filed them. The call rests on the fitted dose curve; in most records, active means well fitted inhibition curve with a large enough effect; inconclusive means small, poorly fitted or top-dose-only effect; inactive means flat fitted curve, though single readings scatter. Where a SMILES comes first, the peptide text is derived from it. [ ]: non-standard residue; d: D form. ξ: configuration not given here. ξPhe(βξ-Me) = CC(c1ccccc1)C(N)C(=O)O; GABA = NCCCC(=O)O

molecular target: Calcium and integrin-binding protein 1 (Homo sapiens) (UniProt Q99828); experiment: Primary qHTS for Identification of Calcium Integrin Binding Protein 1 (CIB1) Competitor (AID 1508620); conditions: CIB1-GST / FITC-alphaIIb peptide fluorescence polarization; series mostly up to 57.7 µM;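 further: GST tagged CIB1 binding a fluorescein labelled alphaIIb integrin peptide tracer; top concentration of the series differs between compounds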
In short: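 Fluorescence polarization competition: CIB1-GST (1 uM final) preincubated with compound 15 min at room temperature, then FITC-labeled alphaIIb peptide (100 nM final) added for another 15 min. Polarization read at Ex 480/Em 540.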

Sequence of Calcium and integrin-binding protein 1 (Homo sapiens) (Q99828 whole entry, looked up): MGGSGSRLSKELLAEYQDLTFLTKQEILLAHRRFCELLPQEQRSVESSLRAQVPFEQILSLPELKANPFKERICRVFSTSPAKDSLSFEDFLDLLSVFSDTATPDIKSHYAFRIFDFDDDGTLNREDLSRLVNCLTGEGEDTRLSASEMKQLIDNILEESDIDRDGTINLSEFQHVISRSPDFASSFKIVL

Row | SMILES | Potency
1 | COc1cc(/C=C/C(=O)OC[C@H]2O[C@H](O[C@]3(CO)O[C@H](CO)[C@@H](O)[C@@H]3O)[C@H](O)[C@@H](O)[C@@H]2O)cc(OC)c1O | inactive
2 | Clc1ccc2c(c1)C1=NCCN1c1c(-c3noc(C4CC4)n3)ncn1-2 | inactive
3 | OC1COC(OCC2OC(OCCc3ccccc3)C(O)C(O)C2O)C(O)C1O (configuration not stated) | inactive
4 | O=C(/C=C/c1ccc(O)cc1)O[C@H]1[C@@H]2C=CO[C@@H](O[C@@H]3O[C@H](CO)[C@@H](O)[C@H](O)[C@H]3O)[C@@H]2[C@@]2(CO)O[C@@H]12 | inactive
5 | CCC(C)C(=O)O[C@@H]1[C@@H](O)[C@@H](O[C@H]2O[C@H](CO)[C@@H](O)[C@H](O)[C@H]2O)O[C@H](CO)[C@H]1O (some centres not stated) | inactive
6 | COC1CC(=O)CCC(C)OC(=O)CC1O (configuration not stated) | inactive
7 | CC(C)CNC(=O)/C=C/CCCCc1ccc2c(c1)OCO2 | inactive
8 | C=C1CCC2C(OC(=O)C2(O)COC(C)=O)C2C(=C)C(O)CC12 (configuration not stated) | inactive
9 | Cc1coc2c1CC1OC1(C)CCC1OC1(C)C2 (configuration not stated) | inactive
10 | CC1=C2CC3OC3(C)CCC3OC3(C)CC2OC1=O (configuration not stated) | inactive
11 | CC(=O)OC[C@@]12[C@@H](OC(C)=O)C[C@@H](C)[C@](C)([C@@H]3C[C@H]4C=CO[C@H]4O3)[C@H]1CCC[C@]21CO1 | inactive
12 | COc1cc(C)c(C(=O)O[C@H]2[C@@H](O)[C@H](n3ccc(=O)[nH]c3=O)O[C@@H]2CO)c(OC)c1 | inactive
13 | OC[C@H]1O[C@@H](Oc2cc(O)cc(-c3cc4ccc(O)cc4o3)c2)[C@H](O)[C@@H](O)[C@@H]1O | inactive
14 | NC(=O)c1cccc(-c2cc(O)cc(OC(=O)NC3CCCCC3)c2)c1 | inactive
15 | C=CCc1ccc(O[C@@H]2O[C@H](CO[C@@H]3O[C@H](CO)[C@@H](O)[C@H](O)[C@H]3O)[C@@H](O)[C@H](O)[C@H]2O)c(O)c1 | inactive
16 | CCOc1c2c(c(OCC)c3ccccc13)C(=O)N(c1ccc(CC(=O)NS(=O)(=O)c3ccccc3)cc1)C2 | inactive
17 | COC(=O)CC1(O)C(=O)Nc2ccccc21 (configuration not stated) | inactive
18 | COc1cc(/C=C/c2cc(O)cc(O[C@@H]3O[C@H](CO)[C@@H](O)[C@H](O)[C@H]3O)c2)ccc1O | inactive
19 | CC1CCC2(C)C(CC(O)C(O)C23CO3)C1(C)CCC1=CC(O)OC1=O (configuration not stated) | inactive
20 | CC(=O)c1c(C)cc(O[C@@H]2O[C@H](CO)[C@@H](O)[C@H](O)[C@H]2O)cc1O | inactive
21 | N#CCc1ccc(O)cc1O[C@@H]1O[C@H](CO)[C@@H](O)[C@H](O)[C@H]1O | inactive
22 | CC(C)C(=O)O[C@@H]1[C@@H](O)[C@@H](O[C@H]2O[C@H](CO)[C@@H](O)[C@H](O)[C@H]2O)O[C@H](CO)[C@H]1O | inactive
23 | C=C1CC[C@@H]2[C@](C)(CC[C@H](O)[C@@]2(C)CCC=C(C)C)[C@@H]1Cc1c[nH]c2ccccc12 | inactive
24 | CC(O)(CC(=O)O)CC(=O)O[C@@H]1[C@@H](O)[C@H](OCCc2ccccc2)O[C@H](CO)[C@H]1O (some centres not stated) | inactive
25 | CC(C)CC1NC(=O)C(C(C)c2ccccc2)NC(=O)C(C(C)C)NC(=O)C(C)NC(=O)CCCNC(=O)C(Cc2c[nH]c3ccccc23)NC(=O)C(C)NC1=O (stereo not drawn) (cyclo([GABA]AV[ξPhe(βξ-Me)]LAW); configuration not given here) | inactive
26 | CC1=C(CC(=O)O)c2cc(F)ccc2C1=Cc1ccc(S(C)(=O)=O)cc1 | inactive
27 | CC1(C)O[C@@]2(C)CC[C@@H]1C[C@@H]2OC1OC(CO)C(O)C(O)C1O (some centres not stated) | inactive
